# Test results: PubChem BioAssay AID1159580 (chemical genetic matrix, 2015)
# Out of some 5,500 compounds screened, about 2,000 (36%) were called active. Not shown: some 18% with an inconclusive outcome. Some of the results follow. Values without a mark were called inactive. No stated cut-off is given here; in the data, active means normalized growth mostly below about 0.91 (no sharp cut-off); inconclusive means no clear call, values can overlap the other calls; inactive means mostly above about 0.92.
# Assay: chemical genetic growth profiling, strain panel (AID 1159580);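 further: tested at 20 µM; growth read once vehicle control cultures reached saturation at 30 °C; 1 = growth at the plate median or of vehicle wells; lower values mean less growth of the strain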
# Settings: growth OD
structure (smiles),measurement,setting,value
C=C1C([C@]2(C)C(CC(=O)OC)[C@@](C)(COC(C)=O)OC(=O)C[C@@H]2OC(C)=O)[C@@H](OC=O)[C@H](OC(=O)C(OC(C)=O)C(C)CC)[C@@]2(C)[C@H](c3ccoc3)CC(=O)C12O (stereo not given in full),normalized growth,"S. cerevisiae deletion strains, locus YAL013W, strain DEP1, active compounds read low",1.03
same,normalized growth,"S. cerevisiae deletion strains, locus YBR021W, strain FUR4, active compounds read low",1.03
same,normalized growth,"S. cerevisiae deletion strains, locus YBR229C, strain ROT2, active compounds read low",1.01
same,normalized growth,"S. cerevisiae deletion strains, locus YCL029C, strain bik1, active compounds read low",1.03
same,normalized growth,"S. cerevisiae deletion strains, locus YDL035C, strain GPR1, active compounds read low",1.01
same,normalized growth,"S. cerevisiae deletion strains, locus YDL074C, strain BRE1, active compounds read low",1.04
same,normalized growth,"S. cerevisiae deletion strains, locus YDL101C, strain DUN1, active compounds read low",1.03
same,normalized growth,"S. cerevisiae deletion strains, locus YDL134C, strain PPH21, active compounds read low",1.03
same,normalized growth,"S. cerevisiae deletion strains, locus YDL185W, strain tfp1, active compounds read low",1.03
same,normalized growth,"S. cerevisiae deletion strains, locus YDL192W, strain arf1, active compounds read low",1.03
same,normalized growth,"S. cerevisiae deletion strains, locus YDR101C, strain arx1, active compounds read low",1.01
same,normalized growth,"S. cerevisiae deletion strains, locus YDR150W, strain NUM1, active compounds read low",1.03
same,normalized growth,"S. cerevisiae deletion strains, locus YDR162C, strain NBP2, active compounds read low",1.02
same,normalized growth,"S. cerevisiae deletion strains, locus YDR318W, strain mcm21, active compounds read low",1.03
same,normalized growth,"S. cerevisiae deletion strains, locus YDR388W, active compounds read low",1.03
same,normalized growth,"S. cerevisiae deletion strains, locus YDR502C, strain sam2, active compounds read low",1.04
same,normalized growth,"S. cerevisiae deletion strains, locus YEL061C, strain CIN8, active compounds read low",1.02
same,normalized growth,"S. cerevisiae deletion strains, locus YER110C, active compounds read low",1.03
same,normalized growth,"S. cerevisiae deletion strains, locus YER155C, strain BEM2, active compounds read low",1.02
same,normalized growth,"S. cerevisiae deletion strains, locus YER167W, strain BCK2, active compounds read low",1.01
same,normalized growth,"S. cerevisiae deletion strains, locus YGL078C, strain dbp3, active compounds read low",1.04
same,normalized growth,"S. cerevisiae deletion strains, locus YGL086W, strain mad1, active compounds read low",1.04
same,normalized growth,"S. cerevisiae deletion strains, locus YGL248W, strain PDE1, active compounds read low",1.02
same,normalized growth,"S. cerevisiae deletion strains, locus YGR135W, strain pre9, active compounds read low",1.03
same,normalized growth,"S. cerevisiae deletion strains, locus YGR229C, strain SMI1, active compounds read low",1.08
same,normalized growth,"S. cerevisiae deletion strains, locus YGR252W, strain gcn5, active compounds read low",1.03
same,normalized growth,"S. cerevisiae deletion strains, locus YHR030C, strain SLT2, active compounds read low",1.02
same,normalized growth,"S. cerevisiae deletion strains, locus YHR079C, strain IRE1 (second series), active compounds read low",1.03
same,normalized growth,"S. cerevisiae deletion strains, locus YHR094C, strain hxt1, active compounds read low",1.04
same,normalized growth,"S. cerevisiae deletion strains, locus YHR129C, strain ARP1, active compounds read low",1.02
same,normalized growth,"S. cerevisiae deletion strains, locus YHR200W, strain rpn10, active compounds read low",1.03
same,normalized growth,"S. cerevisiae deletion strains, locus YIL066C, strain RNR3, active compounds read low",1
same,normalized growth,"S. cerevisiae deletion strains, locus YIL073C, strain SPO22, active compounds read low",1.06
same,normalized growth,"S. cerevisiae deletion strains, locus YIL125W, strain kgd1, active compounds read low",1.02
same,normalized growth,"S. cerevisiae deletion strains, locus YIR030C, strain dcg1, active compounds read low",1.03
same,normalized growth,"S. cerevisiae deletion strains, locus YJL095W, strain BCK1, active compounds read low",1.04
same,normalized growth,"S. cerevisiae deletion strains, locus YJL134W, strain LCB3, active compounds read low",1.02
same,normalized growth,"S. cerevisiae deletion strains, locus YJL168C, strain set2, active compounds read low",1.03
same,normalized growth,"S. cerevisiae deletion strains, locus YJL187C, strain SWE1 (second series), active compounds read low",1.03
same,normalized growth,"S. cerevisiae deletion strains, locus YKL009W, strain mrt4, active compounds read low",0.952
same,normalized growth,"S. cerevisiae deletion strains, locus YKL068W, active compounds read low",1.03
same,normalized growth,"S. cerevisiae deletion strains, locus YKL085W, strain MDH1 (second series), active compounds read low",1.16 [resistant] (active)
same,normalized growth,"S. cerevisiae deletion strains, locus YKL085W, strain MDH1, active compounds read low",1.16 [resistant] (active)
same,normalized growth,"S. cerevisiae deletion strains, locus YKL190W, strain CNB1, active compounds read low",1.01
same,normalized growth,"S. cerevisiae deletion strains, locus YKR001C, strain vps1, active compounds read low",1.03
same,normalized growth,"S. cerevisiae deletion strains, locus YLR039C, strain RIC1, active compounds read low",1.09
same,normalized growth,"S. cerevisiae deletion strains, locus YLR058C, strain SHM2, active compounds read low",1.01
same,normalized growth,"S. cerevisiae deletion strains, locus YLR102C, strain apc9, active compounds read low",1.03
same,normalized growth,"S. cerevisiae deletion strains, locus YLR268W, strain sec22, active compounds read low",1.02
same,normalized growth,"S. cerevisiae deletion strains, locus YLR330W, strain CHS5, active compounds read low",1.02
same,normalized growth,"S. cerevisiae deletion strains, locus YLR371W, strain rom2, active compounds read low",1.03
same,normalized growth,"S. cerevisiae deletion strains, locus YLR418C, strain cdc73, active compounds read low",1.07
same,normalized growth,"S. cerevisiae deletion strains, locus YML016C, strain PPZ1, active compounds read low",1.01
same,normalized growth,"S. cerevisiae deletion strains, locus YML032C, strain rad52, active compounds read low",1.03
same,normalized growth,"S. cerevisiae deletion strains, locus YML124C, strain tub3, active compounds read low",1.03
same,normalized growth,"S. cerevisiae deletion strains, locus YMR078C, strain ctf18, active compounds read low",1.03
same,normalized growth,"S. cerevisiae deletion strains, locus YMR223W, strain ubp8, active compounds read low",1.03
same,normalized growth,"S. cerevisiae deletion strains, locus YMR307W, strain GAS1, active compounds read low",1.04
same,normalized growth,"S. cerevisiae deletion strains, locus YNL067W, strain RPL9B, active compounds read low",1.03
same,normalized growth,"S. cerevisiae deletion strains, locus YNL233W, strain BNI4, active compounds read low",1.03
same,normalized growth,"S. cerevisiae deletion strains, locus YNL250W, strain rad50, active compounds read low",1.01
same,normalized growth,"S. cerevisiae deletion strains, locus YNL271C, strain bni1, active compounds read low",1.03
same,normalized growth,"S. cerevisiae deletion strains, locus YNL298W, strain CLA4, active compounds read low",1.02
same,normalized growth,"S. cerevisiae deletion strains, locus YNL307C, strain MCK1, active compounds read low",1.02
same,normalized growth,"S. cerevisiae deletion strains, locus YNR052C, strain pop2, active compounds read low",1.04
same,normalized growth,"S. cerevisiae deletion strains, locus YOL012C, strain htz1",1.2
same,normalized growth,"S. cerevisiae deletion strains, locus YOL147C, strain pex11, active compounds read low",1.03
same,normalized growth,"S. cerevisiae deletion strains, locus YOR061W, strain CKA2, active compounds read low",1.02
same,normalized growth,"S. cerevisiae deletion strains, locus YOR069W, strain VPS5, active compounds read low",1.02
same,normalized growth,"S. cerevisiae deletion strains, locus YOR136W, strain idh2, active compounds read low",1.03
same,normalized growth,"S. cerevisiae deletion strains, locus YOR144C, strain elg1, active compounds read low",1.04
same,normalized growth,"S. cerevisiae deletion strains, locus YOR184W, strain ser1, active compounds read low",1.02
same,normalized growth,"S. cerevisiae deletion strains, locus YOR316C, strain cot1, active compounds read low",1.03
same,normalized growth,"S. cerevisiae deletion strains, locus YPL241C, strain CIN2, active compounds read low",1.02
same,normalized growth,"S. cerevisiae deletion strains, locus YPR119W, strain clb2, active compounds read low",1.02
same,normalized growth,"S. cerevisiae deletion strains, locus YPR141C, strain kar3, active compounds read low",1.02
same,normalized growth,"S. cerevisiae deletion strains, locus YPR163C, strain tif3, active compounds read low",1.04
same,normalized growth,"S. cerevisiae deletion strains, locus YPR167C, strain met16, active compounds read low",1.03
same,normalized growth,"S. cerevisiae deletion strains, strain wtn01, active compounds read low",1.01
same,normalized growth,"S. cerevisiae strains, strain wild type, active compounds read low",1.03
